Results reported in ChEMBL document CHEMBL2218924, “A broad activity screen in support of a chemogenomic map for kinase signalling research and drug discovery” (Biochem J, 2013).

Columns and labels:
[1] = molecular target: Tyrosine-protein kinase SYK (Homo sapiens) (UniProt P43405); conditions: at 10 µM
[2] = molecular target: T1, Mitogen-activated protein kinase kinase kinase 7 (Homo sapiens) (UniProt O43318); conditions: at 1 µM
T1 sequence (whole entry): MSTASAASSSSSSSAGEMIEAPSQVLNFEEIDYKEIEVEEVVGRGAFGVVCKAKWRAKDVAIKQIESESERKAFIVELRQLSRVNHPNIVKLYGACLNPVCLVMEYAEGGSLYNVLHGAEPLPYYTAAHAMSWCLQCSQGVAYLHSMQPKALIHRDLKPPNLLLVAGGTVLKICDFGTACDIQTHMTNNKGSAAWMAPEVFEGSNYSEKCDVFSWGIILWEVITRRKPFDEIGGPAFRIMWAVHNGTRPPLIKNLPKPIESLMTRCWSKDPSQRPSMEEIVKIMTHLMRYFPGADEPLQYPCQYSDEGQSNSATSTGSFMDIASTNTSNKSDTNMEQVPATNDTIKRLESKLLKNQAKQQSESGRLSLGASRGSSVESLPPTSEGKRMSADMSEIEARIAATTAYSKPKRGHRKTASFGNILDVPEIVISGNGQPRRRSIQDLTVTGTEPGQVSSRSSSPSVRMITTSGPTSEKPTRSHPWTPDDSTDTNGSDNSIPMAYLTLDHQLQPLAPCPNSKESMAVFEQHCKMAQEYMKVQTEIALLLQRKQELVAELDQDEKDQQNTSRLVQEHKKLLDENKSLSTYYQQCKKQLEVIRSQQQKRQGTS

[3] = molecular target: T1, Mitogen-activated protein kinase kinase kinase 7 (Homo sapiens); conditions: at 10 µM
[4] = molecular target: T2, Serine/threonine-protein kinase TAO1 (Homo sapiens) (UniProt Q7L7X3); conditions: at 1 µM
T2 sequence (whole entry): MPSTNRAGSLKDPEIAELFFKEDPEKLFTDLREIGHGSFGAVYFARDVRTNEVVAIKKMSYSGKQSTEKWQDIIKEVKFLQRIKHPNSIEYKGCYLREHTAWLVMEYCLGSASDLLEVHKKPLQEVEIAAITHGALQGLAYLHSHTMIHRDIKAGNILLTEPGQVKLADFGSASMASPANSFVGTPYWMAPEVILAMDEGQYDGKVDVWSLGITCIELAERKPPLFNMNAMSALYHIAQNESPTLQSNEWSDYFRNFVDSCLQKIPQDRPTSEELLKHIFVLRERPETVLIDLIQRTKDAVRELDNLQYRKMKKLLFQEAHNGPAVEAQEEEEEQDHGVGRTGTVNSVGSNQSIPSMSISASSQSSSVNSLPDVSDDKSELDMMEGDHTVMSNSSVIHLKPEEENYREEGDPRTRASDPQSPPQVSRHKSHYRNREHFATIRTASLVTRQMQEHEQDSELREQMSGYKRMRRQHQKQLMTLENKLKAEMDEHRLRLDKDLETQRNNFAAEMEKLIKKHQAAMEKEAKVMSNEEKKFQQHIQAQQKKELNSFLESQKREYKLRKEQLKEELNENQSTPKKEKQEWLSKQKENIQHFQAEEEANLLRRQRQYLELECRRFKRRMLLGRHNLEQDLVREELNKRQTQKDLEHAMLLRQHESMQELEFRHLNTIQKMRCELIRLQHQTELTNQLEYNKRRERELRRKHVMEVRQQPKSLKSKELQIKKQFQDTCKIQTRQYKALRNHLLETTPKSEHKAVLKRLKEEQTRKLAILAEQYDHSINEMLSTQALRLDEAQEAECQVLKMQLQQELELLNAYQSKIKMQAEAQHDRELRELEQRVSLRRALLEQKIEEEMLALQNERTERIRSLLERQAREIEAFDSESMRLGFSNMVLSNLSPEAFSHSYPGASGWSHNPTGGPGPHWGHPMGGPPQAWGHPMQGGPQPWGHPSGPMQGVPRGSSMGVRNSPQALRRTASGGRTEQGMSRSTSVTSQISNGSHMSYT

[5] = molecular target: T2, Serine/threonine-protein kinase TAO1 (Homo sapiens); conditions: at 10 µM
[6] = molecular target: T3, Serine/threonine-protein kinase TAO2 (Homo sapiens) (UniProt Q9UL54); conditions: at 1 µM
T3 sequence (whole entry): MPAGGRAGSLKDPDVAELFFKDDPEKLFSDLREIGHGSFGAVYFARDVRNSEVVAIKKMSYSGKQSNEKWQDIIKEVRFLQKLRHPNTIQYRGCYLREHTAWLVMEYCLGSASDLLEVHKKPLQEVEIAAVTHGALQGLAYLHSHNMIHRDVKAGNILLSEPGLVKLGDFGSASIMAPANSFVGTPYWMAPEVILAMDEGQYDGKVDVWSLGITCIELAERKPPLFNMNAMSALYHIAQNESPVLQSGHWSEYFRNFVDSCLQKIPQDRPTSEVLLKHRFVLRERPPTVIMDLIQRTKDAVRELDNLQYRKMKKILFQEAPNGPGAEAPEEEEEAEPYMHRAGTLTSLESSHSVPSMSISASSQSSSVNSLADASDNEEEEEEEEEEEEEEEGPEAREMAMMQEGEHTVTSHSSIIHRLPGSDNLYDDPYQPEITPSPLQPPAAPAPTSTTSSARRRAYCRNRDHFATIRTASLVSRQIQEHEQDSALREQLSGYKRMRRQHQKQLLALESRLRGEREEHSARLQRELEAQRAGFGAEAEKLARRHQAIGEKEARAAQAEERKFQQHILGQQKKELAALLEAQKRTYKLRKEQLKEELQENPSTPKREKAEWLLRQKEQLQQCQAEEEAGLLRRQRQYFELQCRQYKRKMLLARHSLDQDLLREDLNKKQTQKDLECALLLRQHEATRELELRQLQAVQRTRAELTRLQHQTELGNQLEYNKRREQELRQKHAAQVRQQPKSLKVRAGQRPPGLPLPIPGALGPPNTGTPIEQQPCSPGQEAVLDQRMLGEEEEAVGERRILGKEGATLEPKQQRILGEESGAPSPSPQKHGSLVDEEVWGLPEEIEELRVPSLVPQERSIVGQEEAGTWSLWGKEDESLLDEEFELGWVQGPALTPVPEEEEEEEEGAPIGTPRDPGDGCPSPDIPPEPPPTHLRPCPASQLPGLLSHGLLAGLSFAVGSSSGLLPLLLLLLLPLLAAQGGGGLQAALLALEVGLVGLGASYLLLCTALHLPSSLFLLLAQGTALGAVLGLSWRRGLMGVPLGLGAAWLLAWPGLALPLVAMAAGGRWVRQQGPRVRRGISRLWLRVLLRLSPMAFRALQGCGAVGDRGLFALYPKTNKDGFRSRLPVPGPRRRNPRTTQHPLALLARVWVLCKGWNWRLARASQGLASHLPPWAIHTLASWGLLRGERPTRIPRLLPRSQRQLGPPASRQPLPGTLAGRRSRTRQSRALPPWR

[7] = molecular target: T3, Serine/threonine-protein kinase TAO2 (Homo sapiens); conditions: at 10 µM
[8] = molecular target: T4, Serine/threonine-protein kinase TAO3 (Homo sapiens) (UniProt Q9H2K8); conditions: at 1 µM
T4 sequence (whole entry): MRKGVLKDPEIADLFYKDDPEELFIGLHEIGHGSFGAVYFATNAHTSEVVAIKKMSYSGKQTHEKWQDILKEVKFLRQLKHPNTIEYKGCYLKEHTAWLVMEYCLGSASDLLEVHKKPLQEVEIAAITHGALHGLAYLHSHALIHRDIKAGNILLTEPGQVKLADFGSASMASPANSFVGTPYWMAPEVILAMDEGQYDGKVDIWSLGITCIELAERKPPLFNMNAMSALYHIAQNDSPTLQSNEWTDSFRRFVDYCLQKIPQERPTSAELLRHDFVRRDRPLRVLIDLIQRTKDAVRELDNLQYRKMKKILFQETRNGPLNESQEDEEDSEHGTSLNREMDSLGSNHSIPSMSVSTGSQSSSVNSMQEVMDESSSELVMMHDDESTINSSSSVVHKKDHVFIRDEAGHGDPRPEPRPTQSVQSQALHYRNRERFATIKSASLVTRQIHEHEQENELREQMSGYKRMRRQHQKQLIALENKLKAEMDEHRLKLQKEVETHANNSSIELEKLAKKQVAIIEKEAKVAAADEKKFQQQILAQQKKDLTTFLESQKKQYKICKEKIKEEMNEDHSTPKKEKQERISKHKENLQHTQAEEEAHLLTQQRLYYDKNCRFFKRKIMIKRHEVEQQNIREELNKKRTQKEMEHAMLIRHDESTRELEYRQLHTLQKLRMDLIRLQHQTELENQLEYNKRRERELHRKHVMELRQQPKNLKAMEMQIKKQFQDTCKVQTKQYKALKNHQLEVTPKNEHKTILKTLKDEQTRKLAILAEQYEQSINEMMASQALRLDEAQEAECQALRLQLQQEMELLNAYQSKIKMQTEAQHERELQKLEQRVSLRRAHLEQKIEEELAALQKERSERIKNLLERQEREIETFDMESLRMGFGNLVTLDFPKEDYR

[9] = molecular target: T4, Serine/threonine-protein kinase TAO3 (Homo sapiens); conditions: at 10 µM
[10] = molecular target: T5, Serine/threonine-protein kinase TBK1 (Homo sapiens) (UniProt Q9UHD2); conditions: at 1 µM
T5 sequence (whole entry): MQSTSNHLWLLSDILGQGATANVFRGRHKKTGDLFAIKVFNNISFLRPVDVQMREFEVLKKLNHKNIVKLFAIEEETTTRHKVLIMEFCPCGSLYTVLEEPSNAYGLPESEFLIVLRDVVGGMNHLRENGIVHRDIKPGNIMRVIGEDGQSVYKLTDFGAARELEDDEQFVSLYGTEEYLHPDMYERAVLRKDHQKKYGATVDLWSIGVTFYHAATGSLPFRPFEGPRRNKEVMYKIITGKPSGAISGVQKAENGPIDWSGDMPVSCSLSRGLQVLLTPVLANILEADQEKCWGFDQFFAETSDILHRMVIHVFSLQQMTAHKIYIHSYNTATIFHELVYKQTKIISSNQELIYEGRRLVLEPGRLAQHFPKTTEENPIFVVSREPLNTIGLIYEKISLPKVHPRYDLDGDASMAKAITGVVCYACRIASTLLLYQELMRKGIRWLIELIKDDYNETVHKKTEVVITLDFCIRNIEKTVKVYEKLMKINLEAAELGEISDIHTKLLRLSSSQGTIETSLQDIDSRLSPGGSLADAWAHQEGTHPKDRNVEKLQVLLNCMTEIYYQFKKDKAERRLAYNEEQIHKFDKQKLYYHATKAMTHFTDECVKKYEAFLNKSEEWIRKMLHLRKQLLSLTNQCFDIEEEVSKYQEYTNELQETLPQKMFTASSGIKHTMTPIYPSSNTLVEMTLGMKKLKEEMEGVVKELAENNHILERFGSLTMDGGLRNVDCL

[11] = molecular target: T5, Serine/threonine-protein kinase TBK1 (Homo sapiens); conditions: at 10 µM
[12] = molecular target: T6, TGF-beta receptor type-1 (Homo sapiens) (UniProt P36897); conditions: at 1 µM
T6 sequence (whole entry): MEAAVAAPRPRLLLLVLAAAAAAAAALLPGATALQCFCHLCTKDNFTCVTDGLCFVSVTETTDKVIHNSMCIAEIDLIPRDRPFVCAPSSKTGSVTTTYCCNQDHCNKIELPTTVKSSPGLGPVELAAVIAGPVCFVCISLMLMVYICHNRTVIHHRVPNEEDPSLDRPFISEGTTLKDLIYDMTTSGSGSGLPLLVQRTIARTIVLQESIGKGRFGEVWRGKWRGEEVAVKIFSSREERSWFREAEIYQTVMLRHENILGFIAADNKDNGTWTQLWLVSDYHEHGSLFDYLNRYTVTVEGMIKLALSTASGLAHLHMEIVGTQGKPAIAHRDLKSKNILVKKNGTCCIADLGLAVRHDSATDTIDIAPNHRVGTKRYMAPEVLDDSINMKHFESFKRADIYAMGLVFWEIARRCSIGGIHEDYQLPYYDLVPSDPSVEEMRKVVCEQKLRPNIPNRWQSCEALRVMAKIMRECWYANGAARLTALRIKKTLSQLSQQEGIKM

[13] = molecular target: T6, TGF-beta receptor type-1 (Homo sapiens); conditions: at 10 µM
[14] = molecular target: Insulin-like growth factor 1 receptor (Homo sapiens) (UniProt P08069); conditions: at 1 µM
[15] = molecular target: Insulin-like growth factor 1 receptor (Homo sapiens) (UniProt P08069); conditions: at 10 µM
[16] = molecular target: T7, Inhibitor of nuclear factor kappa-B kinase subunit beta (Homo sapiens) (UniProt O14920); conditions: at 10 µM
T7 sequence (whole entry): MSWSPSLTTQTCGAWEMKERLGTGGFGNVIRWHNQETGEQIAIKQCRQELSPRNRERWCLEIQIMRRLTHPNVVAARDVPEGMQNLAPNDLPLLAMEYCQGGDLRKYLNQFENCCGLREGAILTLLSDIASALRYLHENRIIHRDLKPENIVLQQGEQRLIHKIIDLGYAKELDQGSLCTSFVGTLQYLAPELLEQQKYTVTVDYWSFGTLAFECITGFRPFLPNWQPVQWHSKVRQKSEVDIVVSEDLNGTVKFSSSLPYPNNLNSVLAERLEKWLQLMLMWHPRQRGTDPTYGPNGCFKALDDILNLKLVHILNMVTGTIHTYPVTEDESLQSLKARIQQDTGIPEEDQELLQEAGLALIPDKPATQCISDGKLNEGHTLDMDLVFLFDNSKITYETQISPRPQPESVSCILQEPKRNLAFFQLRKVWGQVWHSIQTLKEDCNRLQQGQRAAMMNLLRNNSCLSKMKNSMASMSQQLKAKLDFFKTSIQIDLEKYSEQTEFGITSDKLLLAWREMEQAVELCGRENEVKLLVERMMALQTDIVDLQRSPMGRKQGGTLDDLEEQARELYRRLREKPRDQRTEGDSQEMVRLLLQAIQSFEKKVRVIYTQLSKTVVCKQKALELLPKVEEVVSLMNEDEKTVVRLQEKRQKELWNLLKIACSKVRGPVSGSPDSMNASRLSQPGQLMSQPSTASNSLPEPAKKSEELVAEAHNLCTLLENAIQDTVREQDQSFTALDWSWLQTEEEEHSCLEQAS

[17] = molecular target: Insulin receptor (Homo sapiens) (UniProt P06213); conditions: at 1 µM
Insulin receptor (Homo sapiens), sequence (P06213 28-758 limits assumed): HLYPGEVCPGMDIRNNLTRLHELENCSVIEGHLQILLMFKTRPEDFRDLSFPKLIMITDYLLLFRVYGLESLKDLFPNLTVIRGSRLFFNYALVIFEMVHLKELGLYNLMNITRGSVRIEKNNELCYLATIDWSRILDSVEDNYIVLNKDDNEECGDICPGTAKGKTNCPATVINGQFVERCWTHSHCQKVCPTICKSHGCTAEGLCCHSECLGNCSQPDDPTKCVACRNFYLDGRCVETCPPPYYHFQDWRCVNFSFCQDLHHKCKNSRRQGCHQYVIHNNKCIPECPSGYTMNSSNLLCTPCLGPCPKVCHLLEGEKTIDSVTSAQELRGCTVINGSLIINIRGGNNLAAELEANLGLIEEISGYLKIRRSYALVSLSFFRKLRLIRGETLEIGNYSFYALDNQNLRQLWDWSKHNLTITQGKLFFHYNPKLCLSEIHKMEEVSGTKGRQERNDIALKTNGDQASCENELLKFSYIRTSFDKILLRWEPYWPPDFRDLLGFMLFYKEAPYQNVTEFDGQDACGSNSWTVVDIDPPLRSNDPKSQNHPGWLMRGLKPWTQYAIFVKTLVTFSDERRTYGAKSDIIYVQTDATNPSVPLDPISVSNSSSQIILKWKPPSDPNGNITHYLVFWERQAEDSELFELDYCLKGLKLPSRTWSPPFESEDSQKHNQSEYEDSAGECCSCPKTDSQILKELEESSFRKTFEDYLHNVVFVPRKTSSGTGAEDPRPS
Insulin receptor (Homo sapiens), sequence (P06213 763-1382 limits assumed): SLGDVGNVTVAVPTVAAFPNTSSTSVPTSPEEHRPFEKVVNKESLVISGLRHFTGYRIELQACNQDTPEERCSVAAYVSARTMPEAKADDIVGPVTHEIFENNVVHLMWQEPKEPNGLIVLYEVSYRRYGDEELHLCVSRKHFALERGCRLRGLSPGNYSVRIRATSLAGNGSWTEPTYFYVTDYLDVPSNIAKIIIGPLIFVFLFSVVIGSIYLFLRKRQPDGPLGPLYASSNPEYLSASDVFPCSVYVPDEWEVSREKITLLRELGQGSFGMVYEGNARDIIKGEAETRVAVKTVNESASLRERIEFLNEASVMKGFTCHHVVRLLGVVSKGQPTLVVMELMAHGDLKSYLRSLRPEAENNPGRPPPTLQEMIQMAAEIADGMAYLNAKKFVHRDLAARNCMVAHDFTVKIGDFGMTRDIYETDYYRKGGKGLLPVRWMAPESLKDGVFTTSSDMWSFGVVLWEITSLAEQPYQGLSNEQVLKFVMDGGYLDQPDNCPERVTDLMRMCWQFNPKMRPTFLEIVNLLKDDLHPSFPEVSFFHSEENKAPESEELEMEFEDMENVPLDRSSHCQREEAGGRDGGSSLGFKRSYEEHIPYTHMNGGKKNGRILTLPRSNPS

Insulin-like growth factor 1 receptor (Homo sapiens), sequence (P08069 31-736 limits assumed): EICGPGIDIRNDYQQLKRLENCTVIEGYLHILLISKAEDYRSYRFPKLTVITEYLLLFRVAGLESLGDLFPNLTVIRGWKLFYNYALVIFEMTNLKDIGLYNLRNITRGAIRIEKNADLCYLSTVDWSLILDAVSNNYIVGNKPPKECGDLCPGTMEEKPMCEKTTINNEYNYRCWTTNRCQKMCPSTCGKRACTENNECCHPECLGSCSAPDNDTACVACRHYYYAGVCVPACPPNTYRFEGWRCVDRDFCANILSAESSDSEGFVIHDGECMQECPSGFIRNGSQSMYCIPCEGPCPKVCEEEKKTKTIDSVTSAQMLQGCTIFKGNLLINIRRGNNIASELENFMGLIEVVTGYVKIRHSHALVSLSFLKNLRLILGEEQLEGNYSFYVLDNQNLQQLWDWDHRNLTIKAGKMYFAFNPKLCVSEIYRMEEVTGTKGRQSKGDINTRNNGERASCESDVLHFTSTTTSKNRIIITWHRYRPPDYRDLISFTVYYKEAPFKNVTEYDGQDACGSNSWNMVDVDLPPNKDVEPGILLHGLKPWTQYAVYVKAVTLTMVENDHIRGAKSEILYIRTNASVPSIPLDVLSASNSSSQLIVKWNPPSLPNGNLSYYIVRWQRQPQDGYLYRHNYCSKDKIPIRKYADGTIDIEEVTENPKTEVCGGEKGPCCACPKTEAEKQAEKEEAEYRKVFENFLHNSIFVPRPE
Insulin-like growth factor 1 receptor (Homo sapiens), sequence (P08069 741-1367 limits assumed): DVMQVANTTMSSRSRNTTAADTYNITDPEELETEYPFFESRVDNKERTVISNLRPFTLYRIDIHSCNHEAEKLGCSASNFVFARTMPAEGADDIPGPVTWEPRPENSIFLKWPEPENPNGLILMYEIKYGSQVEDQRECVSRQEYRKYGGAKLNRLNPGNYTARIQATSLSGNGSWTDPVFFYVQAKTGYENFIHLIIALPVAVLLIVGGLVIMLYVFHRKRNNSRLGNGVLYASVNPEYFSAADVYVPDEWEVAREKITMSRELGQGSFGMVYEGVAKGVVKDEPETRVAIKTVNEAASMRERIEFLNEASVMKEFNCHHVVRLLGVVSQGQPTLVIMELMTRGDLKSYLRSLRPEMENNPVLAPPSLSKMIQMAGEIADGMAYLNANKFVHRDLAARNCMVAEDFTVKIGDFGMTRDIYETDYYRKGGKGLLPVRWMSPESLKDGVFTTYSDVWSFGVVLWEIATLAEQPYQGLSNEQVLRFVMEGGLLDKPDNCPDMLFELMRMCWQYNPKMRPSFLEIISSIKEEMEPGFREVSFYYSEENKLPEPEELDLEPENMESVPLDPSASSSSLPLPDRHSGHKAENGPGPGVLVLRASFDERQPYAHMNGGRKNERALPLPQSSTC

| Structure (SMILES) | residual activity [1] | residual activity [2] | residual activity [3] | residual activity [4] | residual activity [5] | residual activity [6] | residual activity [7] | residual activity [8] | residual activity [9] | residual activity [10] | residual activity [11] | residual activity [12] | residual activity [13] | residual activity [14] | residual activity [15] | residual activity [16] | residual activity [17] |
| --- | --- | --- | --- | --- | --- | --- | --- | --- | --- | --- | --- | --- | --- | --- | --- | --- | --- |
| CC(C)[C@H](CO)Nc1nc(Nc2cc(N)cc(Cl)c2)c2ncn(C(C)C)c2n1 | 73% | 85% | 30% | 92% | 52% | 88% | 73% | 93% | 54% | 97% | 43% | 98% | 91% | 75% | 17% | 88% | 90% |
| COc1ccc(Cl)cc1NC(=O)Nc1cc(C)nc2ccccc12 | 88% | 98% | 95% | – | – | – | 85% | 95% | 83% | 78% | 69% | 86% | 94% | – | – | – | – |
